High-throughput results deposited in PubChem BioAssay by National Center for Advancing Translational Sciences (NCATS).
This is a sample that favours compounds with a hit; in the whole collection about 1.3% have one here.
USP2a inh: qHTS Assay for Inhibitors of Ubiquitin-specific Protease USP2a | Ubiquitin carboxyl-terminal hydrolase 2 (Homo sapiens), O75604 | USP2a enzymatic assay, qHTS inhibition | Potency, µM (top dose mostly 38.3 µM), inactives show at the highest dose activity change, negative = inhibition, hits mostly inhibitors | 60,000 tested, 0.1% active | AID 927, 2007; also: potency is read from the fitted curve at half-maximal effect; nearly all actives have a fitted effect of over 60% in size
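Inhibition is measured in a cell-free coupled assay with 20 nM USP2 core, 20 nM Ub-PLA2 and 20 uM NBD C6-HPC, 2.5 h incubation. Activity normalized to NEM control.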
BRCT inh green: qHTS Assay for Inhibitors of BRCT-Phosphoprotein Interaction (Green Fluorophore) | Breast cancer type 1 susceptibility protein (Homo sapiens), P38398 | BRCA1 BRCT-phosphopeptide binding, green fluorescence polarization | Potency, µM (series often up to 76.9 µM), for inactives: at the highest dose activity change, negative = inhibition, hits mostly inhibitors | 75,000 tested, 0.05% active;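 also: potency is read from the fitted curve at half-maximal effect; plate controls were peptide without protein for full effect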
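Compounds were incubated for 12 min at room temperature with a complex of 100 nM fluorescein-tagged pBACH1 decapeptide and 250 nM His-tagged BRCT protein. Buffer was phosphate pH 7.3 with EDTA, DTT and Tween 20. Disruption of binding lowers the polarization signal.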
BRCT inh red: qHTS Assay for Inhibitors of BRCT-Phosphoprotein Interaction (Red Fluorophore) | Breast cancer type 1 susceptibility protein (Homo sapiens), P38398 | BRCT-phosphopeptide binding, red fluorescence polarization | Potency, µM (doses to about 76.9 µM), without a hit: at the highest dose activity change, negative = inhibition, usual class: inhibitors | 75,000 tested, 0.03% active | AID 892, 2007; also: % is scaled to controls: 0 for no effect and ±100 for the full control effect
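Rhodamine-labelled pBACH1 10-mer (100 nM) bound to BRCT domain (100 nM) at pH 7.3; compounds incubated 12 min room temperature, polarization read. Free peptide defines full inhibition; unlabelled decapeptide titrated as control.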
ERK AVP inh: qHTS Assay for Inhibitors of the ERK Signaling Pathway using a Homogeneous Screening Assay; HEK293-V1b, vasopressin-stimulated pERK AlphaScreen; Potency, µM (doses to about 57.5 µM), for inactives: top-dose activity, negative = inhibition, usual class: inhibitors; 72,000 tested, 0.99% active; AID 995, 2007; also: potency is read from the fitted curve at half-maximal effect; % is scaled to controls: 0 for no effect and ±100 for the full control effect; nearly all actives have a fitted effect of over 55% in size
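Phosphorylated ERK1/2 detected via AlphaScreen bead proximity in lysates of V1b-expressing HEK293 cells given 25 nM vasopressin for 5 min after 30 min compound exposure (37 °C). AC50 from Hill equation; basal DMSO 0%, vasopressin 100%.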
TsaE inh: qHTS Assay for Inhibitors of YjeE; tRNA threonylcarbamoyladenosine biosynthesis protein TsaE (Escherichia coli (strain …; purified YjeE enzyme, qHTS inhibition assay; Potency, µM; 71,000 tested, 0.05% active
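Fluorescence polarization of a BODIPY Texas Red–ADP probe (2 uM) bound to purified YjeE (10 uM) was read after 15 min room-temperature incubation with compounds. Loss of polarization marks inhibitors; ADP serves as titrated control.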
Pol III holo inh: qHTS Assay for Inhibitors of DNA Polymerase III Holoenzyme System. AID 603, 2007. Potency, µM (top dose mostly 57.1 µM), inactives show at the highest dose activity change, negative = inhibition. reconstituted DNA polymerase III holoenzyme replication, biochemical. 71,000 tested, 0.25% active; also: potency is read from the fitted curve at half-maximal effect; % is scaled to controls: 0 for no effect and ±100 for the full control effect
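Reconstituted *E. coli* holoenzyme (0.35 nM Pol III, 1 nM beta, 154 nM SSB, 2 nM primase) was preincubated with compound for 15 min at RT. Synthesis on 1.4 nM ssM13Gori ran 35 min, then was stopped with PicoGreen/EDTA and read as dsDNA fluorescence.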
Starred values were filed as active, the others as inactive; i = inactive; ? = inconclusive; / = no result shown; ! = not active in a repeat; [ ] = another dose, or the depositor's remark. Calls follow the shape of the dose curve; as a rule, active = well fitted curve in the direction sought with a large enough effect; inconclusive = small, poorly fitted or top-dose-only effect, or another doubt; inactive = no such curve, though single readings can be large; an effect the other way counts as inactive or inconclusive.

SMILES	USP2a inh	BRCT inh green	BRCT inh red	ERK AVP inh	TsaE inh	Pol III holo inh
O=C(Nc1nc(-c2ccccn2)cs1)c1ccc(Cl)s1	/	-2%	7%	/	i	-3%
Cc1c(N2C(=O)c3ccc4c5c(ccc(c35)C2=O)CC4)c(=O)n(-c2ccccc2)n1C	6%	-16%	-26%	-24%	i	25µM*
Cc1cc(C)n(-c2nncc(-c3ccccc3)n2)n1	0%	-5%	1%	-25%	i	-5%
O=Nc1c(-c2c(O)[nH]c3ccccc23)[nH]c2ccccc12	?	2%	3%	10µM*	i	-14%
Cc1ccccc1C(=O)NCc1ccncc1	-1%	0%	-2%	25µM*	i	-3%
Cn1cccc1Cc1nnc(SCC(=O)Nc2ccc3c(c2)OCCO3)n1CCc1ccccc1	/	0%	1%	?	i	2%
Cc1cnc(NC(=O)CCCSc2nc3ccccc3s2)s1	29%	-1%	0%	21%	i	-3%
Cc1ccc(-n2nc3c([n+]2[O-])CCc2c-3no[n+]2[O-])cc1	2µM*	-2%	-1%	3%	i	0%
O=C(c1cccc(C(=O)N2CCN(c3ccccc3F)CC2)c1)N1CCN(c2ccccc2F)CC1	28%[7.66 µM]	1%	1%	16µM*	i	-2%[11.4 µM]
C=C1CC[C@@H](O)C/C1=C/C=C1\CCC[C@]2(C)[C@@H]1CC[C@H]2[C@@H](C)/C=C\[C@@H](C)C(C)C	/	/	/	/	i	5%
O=c1[nH]c(=O)n([C@H]2C[C@H](O)[C@H](CO)O2)cc1/C=C\Br	3%	-2%	-1%	-5%	i	-4%
COc1cccc(OC)c1OCCNC[C@@H]1CSc2ccccc2O1	5%	-2%	1%	-3%	i	-3%
O=C1c2c(O)ccc(O)c2C(=O)c2c(NCCNCCO)ccc(NCCNCCO)c21	31%	-2%[3.08 µM]	-5%	13µM*!	79µM*!	1µM*
C[C@@H]1O[C@@H](n2cc(F)c(=O)[nH]c2=O)[C@H](O)[C@@H]1O	-1%	2%	2%	14%	i	-3%
CCC(C)(C)OC	/	1%	-1%	12%	i	-2%
CC(=O)[C@H]1CC[C@@H]2[C@]1(C)CC=C1[C@]23C=C[C@]2(C[C@H](O)CC[C@@]12C)[C@H](C(=O)O)[C@@H]3C(=O)O	/	2%[15.4 µM]	-2%[15.4 µM]	5%[11.5 µM]	i	-7%[11.4 µM]
Cc1cc(Nc2ccccc2)nc(-c2ccccc2O)n1	-26%	3%	-2%	32µM*	i	-2%
CCCC[C@]1(C2CCCC2)Cc2cc(OCC(=O)O)c(Cl)c(Cl)c2C1=O	2%	-2%	1%	38%	i	1%
c1cncc(Nc2nc(-c3cccnc3)cs2)c1	2%	-2%	-1%	?	i	-6%
CCOc1cc2c(C#N)c(N3CCOCC3)nc(N)c2c(N)n1	-5%	-2%	1%	16µM*	i	-7%
C/C(Cl)=C/Cn1c(SC(C)C)nc2c1c(=O)[nH]c(=O)n2C	-1%	3%	0%	16µM*	i	-5%
CC(C)C(=O)Nc1ccc(NC(=O)c2cc3ccccc3o2)cc1	0%	-1%	1%	-9%	i	0%
CC(C)(C)CC(C)(C)c1ccc(O)c(Cc2ccc(Cl)cc2Cl)c1	10µM*	1%[3.08 µM]	-1%	19%	/	/
COc1ccccc1N1CCN(C/C=C/c2ccc(N(C)C)cc2)CC1	10%	9%	3%	16µM*	i	-4%
COc1ccccc1N1CCN(C(=O)c2cc3n(n2)C(C(F)(F)F)CC(c2ccco2)N3)CC1 (centres undefined)	/	0%	0%	-15%	i	-2%
SMILES	USP2a inh	BRCT inh green	BRCT inh red	ERK AVP inh	TsaE inh	Pol III holo inh
Cc1c(N=c2c(=O)c3ccccc3c2=O)c(=O)n(-c2ccccc2)n1C	15%	-2%	0%	20µM*	i	-10%
COc1ccc2nc(NC(=O)C3CCCN(S(=O)(=O)c4cccs4)C3)sc2c1 (centres undefined)	28%	-1%	0%	?	i	9%
N#Cc1cccc(-c2nc(NCc3ccccc3)c3ccccc3n2)c1	-54%	0%	-1%	20µM*	i	6%
CN1CCN([C@@H]2Cc3ccccc3Sc3ccc(Cl)cc32)CC1	13%	1%	2%	-1%	i	-8%
O=C(O)C1CC(=O)N(CCC23CC4CC(CC(C4)C2)C3)C(=Nc2ccccc2)S1 (centres undefined)	/	-1%	0%	/	/	/
COCCn1nnnc1C(c1ccccc1)N1CCN(Cc2ccc3c(c2)OCO3)CC1 (centres undefined)	12%	2%	1%	40µM*	i	?
CN(C)c1ccc(-c2nc(NC3CCNCC3)c3ccccc3n2)cc1	-6%	-2%	1%	-3%	i	?
On1onc2c3cc(-c4ccccc4)nc3ccc21	-10%	1%	0%	25µM*	i	-8%
N#CCCn1c(=O)cnc2cnc(N3CCOCC3)nc21	1%	0%	-1%	6.3µM*	i	-11%
O=C(Nc1ccc(Cl)cc1)Nc1ccc2c(c1)N1CCN=C1S2	49%	-1%	1%	32µM*	i	0%
COc1cc(-c2ccc(N=Nc3ccc4c(S(=O)(=O)O)cc(S(=O)(=O)O)c(N)c4c3O)c(OC)c2)ccc1N=Nc1ccc2c(S(=O)(=O)O)cc(S(=O)(=O)O)c(N)c2c1O	77%[17.1 µM]	40µM*!	?	16µM*	50µM*	2.5µM*
CCN(CC)CCCn1c(=S)[nH]c2ccccc2c1=O	-1%	-3%	0%	-17%	i	0%
O=C(Nc1ccccc1)c1ccc(F)c(S(=O)(=O)N2CCOCC2)c1	3%	0%	0%	0%	i	-4%
O=C(Nc1ccc(S(=O)(=O)N2CCCC2)cc1)c1ccc(CN2CCOCC2)cc1	7%	0%	0%	10µM*	i	-1%
COc1cccc(-c2nccc(NCc3ccccc3)n2)c1	-2%	-1%	0%	10µM*	i	-10%
Cc1cc(C)nc(SC2=CS(=O)(=O)c3ccccc32)n1	-5%	2%	-1%	-3%	i	-2%
CC(C)(SCc1ccccc1)[C@H](N)C(=O)O	/	2%[15.4 µM]	-1%[15.4 µM]	-9%[11.5 µM]	i	2%[11.4 µM]
O=[N+]([O-])c1ccccc1Nc1ccccc1	/	-1%	-1%	16µM*	i	0%
Clc1ccc2nc(-c3ccccc3)[nH]c2c1	/	-1%	-4%	25µM*	/	/
